Measured values taken from PubChem BioAssay AID504594 (Broad Institute, 2011).
In all, about 2,000 compounds went through this assay and fewer than 10 were called active.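 Rule for the calls: active = growth inhibition of at least 75% in every replicate, which also brings the mean inhibition to 75% or more; inconclusive = mean inhibition 75% or more but some replicate under 75%; inactive = the rest.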 The list is a sample of the results.

test: growth inhibition of PfHsp90-dependent yeast, primary screen, antimalarial PfHsp90 inhibitor project, S. cerevisiae, BacTiter-Glo luminescence (AID 504594);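 note: 0% = DMSO neutral control wells and 100% = 20 µM radicicol control wells; higher value means stronger growth inhibition because the sign is flipped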; details: S. cerevisiae expressing PfHsp90, BacTiter-Glo growth, 48 h; at 9.4 µM; hits give high values

Structure (SMILES)	growth inhibition
CN1CCN(C(=O)OC2c3nccnc3C(=O)N2c2ccc(Cl)cn2)CC1 (stereo not given)	6.28% (inactive)
Cn1c(O)c(C=NCCc2c[nH]c3ccccc23)c(=O)n(C)c1=O	-4.75% (inactive)
Clc1ccc(CSC(Cn2ccnc2)c2ccc(Cl)cc2Cl)cc1 (stereo not given)	95% (active)
c1ccc(Cn2ccnc2)cc1	-14.6% (inactive)
CC(C)(C)C(O)C(Oc1ccc(Cl)cc1)n1cncn1 (stereo not given)	96.5% (active)
O=C1NC(=O)C2(Cc3ccccc3N3CCCC32)C(=O)N1c1ccc(Cl)cc1 (stereo not given)	-0.293% (inactive)
COc1cc2c3cc1Oc1cc(ccc1O)C[C@@H]1c4c(cc(OC)c(O)c4Oc4ccc(cc4)C[C@H]3N(C)CC2)CCN1C	-1.85% (inactive)
C[N+]1(C)CCN(c2ccccc2)CC1	4.14% (inactive)
CCOc1ccc(N2C(=O)NC(=O)/C(=C\c3cc(OC)c(OC)cc3[N+](=O)[O-])C2=O)cc1	-0.939% (inactive)
O=S(=O)(c1ccc(F)cc1)N1CCCCC1c1cccnc1 (stereo not given)	-1.69% (inactive)
